Test results: publication PMC4336329 (PLoS ONE, 2015)
Among all 310,000 compounds or so, about 14,000 (4.5%) showed an effect of 50% or more. The effect is printed as a negative number. The sample as a whole holds a higher share of strong results than the screen did.

Biological target: human ether-à-go-go-related gene (hERG) potassium channel (human, UniProt Q12809)
Experiment: primary screen, population patch clamp on CHO cells stably expressing hERG; higher = less effect of the substance
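Also: peak tail current of the secondary pulse compared with the same well before compound.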

Sequence of human ether-à-go-go-related gene (hERG) potassium channel (Q12809 whole entry, looked up): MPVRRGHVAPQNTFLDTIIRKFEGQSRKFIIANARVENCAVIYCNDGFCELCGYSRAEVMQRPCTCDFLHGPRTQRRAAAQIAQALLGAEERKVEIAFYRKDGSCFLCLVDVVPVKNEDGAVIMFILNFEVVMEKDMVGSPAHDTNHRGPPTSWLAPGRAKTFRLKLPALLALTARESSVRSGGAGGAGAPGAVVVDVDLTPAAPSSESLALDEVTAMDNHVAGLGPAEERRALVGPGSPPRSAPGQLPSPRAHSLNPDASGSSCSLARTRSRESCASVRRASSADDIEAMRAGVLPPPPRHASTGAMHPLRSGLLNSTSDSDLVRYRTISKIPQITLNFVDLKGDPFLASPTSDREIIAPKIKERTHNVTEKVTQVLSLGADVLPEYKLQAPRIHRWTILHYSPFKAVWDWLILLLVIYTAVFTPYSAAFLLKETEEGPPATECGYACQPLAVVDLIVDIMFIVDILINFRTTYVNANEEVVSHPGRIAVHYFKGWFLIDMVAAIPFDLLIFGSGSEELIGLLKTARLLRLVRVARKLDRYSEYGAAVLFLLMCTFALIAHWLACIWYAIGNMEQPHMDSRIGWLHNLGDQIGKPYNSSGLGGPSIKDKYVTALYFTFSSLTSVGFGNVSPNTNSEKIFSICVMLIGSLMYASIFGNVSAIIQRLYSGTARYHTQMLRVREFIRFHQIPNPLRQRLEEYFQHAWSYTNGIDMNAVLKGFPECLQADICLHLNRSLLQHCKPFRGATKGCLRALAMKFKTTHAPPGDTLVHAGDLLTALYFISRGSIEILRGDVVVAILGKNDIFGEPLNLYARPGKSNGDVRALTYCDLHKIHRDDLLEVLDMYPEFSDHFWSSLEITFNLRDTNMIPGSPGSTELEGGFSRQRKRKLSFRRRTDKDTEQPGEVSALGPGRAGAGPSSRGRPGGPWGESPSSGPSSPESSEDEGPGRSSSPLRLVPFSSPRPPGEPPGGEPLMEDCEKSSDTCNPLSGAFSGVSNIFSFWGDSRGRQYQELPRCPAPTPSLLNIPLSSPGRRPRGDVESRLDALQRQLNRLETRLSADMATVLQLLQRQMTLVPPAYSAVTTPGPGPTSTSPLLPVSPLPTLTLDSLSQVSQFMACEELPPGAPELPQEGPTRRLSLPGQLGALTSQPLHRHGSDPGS

| Structure (SMILES) | hERG current change (%, negative = inhibition) at 10uM [%] |
| --- | --- |
| CN(CC(=O)Nc1ccc(C#N)cc1)CC(=O)Nc1ccc(N2CCOCC2)cc1 | -56.3 |
| COc1cccc(NC(=O)c2ccc(NCCCN3CCC(C)CC3)c([N+](=O)[O-])c2)c1 | -56.2 |
| CN1CCN(c2ccc(Cl)cc2NC(=O)CCN2C(=O)c3ccccc3C2=O)CC1 | -7.06 |
| CCN(C(=O)C1CCCN1S(=O)(=O)c1ccc2c(c1)n(C)c(=O)c(=O)n2C)c1ccccc1 (stereo not shown) | -3.32 |
| COc1ccc(C(=O)NCC(=O)N/N=C(C)\C=C\c2ccccc2)cc1OC | -19.3 |
| Cc1ccc(NC(=O)CN2CCC(C(=O)c3ccc4c(c3)OCCO4)CC2)cc1 | -44.7 |
| CC(=O)c1cc(NC(=O)c2ccccc2)c(=O)oc1/C=C/N(C)C | -12.1 |
| Cc1cccc(NC(=O)Nc2cc(C)on2)c1 | 9.14 |
| COc1cccc(OC)c1C(=O)Nc1cccc(-n2cnnn2)c1 | 15.7 |
| CN1CCN(CC(=O)Nc2ccc([N+](=O)[O-])cc2C(=O)c2ccccc2)CC1 | -84.6 |
| O=C(CCC(=O)Nc1ccccc1Cl)N/N=C/c1ccccc1 | 16.5 |
| OCCC1CN(Cc2cc(F)ccc2-n2cccn2)CCN1C1CCCC1 (stereo not shown) | -29 |
| O=C(c1ccc(-c2cccc(C(F)(F)F)c2)o1)N1CCCCCCC1 | -3.68 |
| Cc1sc2nc(CN3CCN(c4ccc(O)cc4)CC3)[nH]c(=O)c2c1C | 14.4 |
| O=C(Nc1ccccc1)NC1(C(=O)N2CCN(C(=O)c3ccco3)CC2)CCCCC1 | 0.526 |
| CCOC(=O)c1c(NC(=S)Nc2ccccc2)sc2c1CCN(CCc1ccccc1)C2 | -64.1 |
| CN(CCOc1ccccc1)C(=O)c1ccc(N2CCCC2)c([N+](=O)[O-])c1 | -27.5 |
| O=c1c2ccccc2n2c(-c3cccc(Cl)c3)nnc2n1Cc1ccccc1 | -11.8 |
| Cc1ccsc1C1C(C#N)=C(N)OC2=C1C(=O)CC(C)(C)C2 (stereo not shown) | -6.69 |
| CCCn1cnc2cc(NCc3cccc(OC)c3O)ccc21 | -29.3 |
| Cc1ccc(S(=O)(=O)NCC(C)n2nc(C)nc2C)cc1 (stereo not shown) | -0.542 |
| CCNc1nc(OC)nc(SCC(=O)Nc2ccccc2)n1 | 17.2 |
| Cn1cccc1CC(=O)NNC(=S)NC(=O)c1ccccc1Br | 13.1 |
| CCC[N+]12CCC(CC1)C(C(O)(c1ccccc1)c1ccccc1)C2.[Br-] (stereo not shown) | -0.95 |

| Structure (SMILES) | hERG current change (%, negative = inhibition) at 10uM [%] |
| --- | --- |
| CC1(C)CCC(=O)N2CC[C@H]3C[C@H](OC(=O)Nc4ccc5c(c4)OCO5)C[C@@H]1[C@H]32 | -0.41 |
| Cc1cc2nc(-c3ccc(SCC(=O)Nc4ccc5c(c4)OCCO5)nc3)[nH]c2cc1C | 2.26 |
| Cc1cc(C)nc(NC(=O)c2ccc([N+](=O)[O-])c(C)c2)n1 | 7.43 |
| N#CC1=C(N)Oc2cc(N)ccc2C1c1ccc(F)cc1F (stereo not shown) | -22.9 |
| Cc1ccc(NC(=O)c2cnccn2)cc1 | 15.8 |
| COc1cc(NC(=O)c2cccc3c2C(=O)N(Cc2cccnc2)C3)cc(OC)c1OC | -79.2 |
| COc1ccc(C2CC(=O)C=C(NCc3ccc4c(c3)OCO4)C2)cc1 (stereo not shown) | -73.1 |
| COC(=O)c1nc(N)sc1-c1ccc(OC)cc1 | 10.3 |
| COc1cccc(C(=O)NCC2CCCN(C(=O)c3ccc(C=O)cc3)C2)c1OC (stereo not shown) | 0.357 |
| O=C(N/C(=C\c1ccccc1)C(=O)N1CCCCC1)c1ccc(Br)o1 | 15.8 |
| COc1ccc(N2CCN(CC(=O)NC(=O)NCc3ccccc3)CC2)cc1 | 10.4 |
| Cc1cc(=O)c2ccc3ccccc3c2[nH]1 | 7.45 |
| CCCC(=O)Nc1c2c(nc3ccccc13)N(c1ccccc1)CC2 | -1.55 |
| O=C(Nc1nc2ccc(Cl)cc2s1)[C@@H]1CCCN1C(=O)c1cccs1 | 3.87 |
| CCCN(CCC)Cc1c(C(=O)OCC)nnn1-c1nonc1N | -12.7 |
| COc1ccc(S(=O)(=O)Cc2ccc(C(=O)NC3CCCCC3)o2)cc1 | -2.17 |
| CC1(C)Cc2cccc(OCC(=O)N3CCN(c4cccc(C(F)(F)F)c4)CC3)c2O1 | 1.57 |
| COc1ccc(CCNCC(=O)Nc2ccc(OC(F)F)cc2)cc1 | -75.8 |
| COc1ccc(N2CCN(C(c3ccc4ncccc4c3)c3nnnn3C(C)C)CC2)cc1 (stereo not shown) | -51.7 |
| Cc1ccc(C2CC(=O)C=C(NCc3ccccc3)C2)cc1 (stereo not shown) | -38.8 |
| CCCn1c(N)c(C(=O)COC(=O)CNC(=O)c2ccc(C)c(C)c2)c(=O)n(C)c1=O | -78.1 |
| C=CCn1c(SCC(=O)N2CCN(c3ccccc3)CC2)nc2c([nH]c3ccccc32)c1=O | 13.3 |
| CCCCCc1cc(=O)oc2c(C(CCN3CCCC3)c3cc(OC)c(OC)c(OC)c3)c(OC)cc(OC)c12 (stereo not shown) | -65.6 |
| CCN(CC)C(=O)CC(c1ccc(OC)cc1)c1c(O)cc(OC)cc1OC (stereo not shown) | -1.57 |

| Structure (SMILES) | hERG current change (%, negative = inhibition) at 10uM [%] |
| --- | --- |
| O=C1N(Cc2ccccc2F)c2ccccc2C12OCCCO2 | 10.9 |
| OC(CN1CCN(c2ncc(C(F)(F)F)cc2Cl)CC1)c1ccccc1 (stereo not shown) | -58 |
| COc1ccc2c(c1)[nH]c1c(=O)n(/N=C/c3ccc(OC)c(COc4ccccn4)c3)cnc12 | -9.63 |
| CC(=O)Nc1nc(C)c(Oc2ccc(Cl)cc2Cl)c(=O)[nH]1 | 10.5 |
| CCOC(=O)CON1C(=O)c2ccccc2C1=O | -5.5 |
| Cc1ccc2nc(-c3cccc(NC(=O)c4ccco4)c3)[nH]c2c1 | -30.7 |
| COC(=O)c1sccc1NC(=O)c1cc(OC)c(OC)c(OC)c1 | 3.09 |
| COc1cc(OC)cc(C(=O)OCC(=O)c2cc(C)n(CC3CCCO3)c2C)c1 (stereo not shown) | -39 |
| Cc1cccn2c(=O)c3cc(C(=O)NC4CCCCC4)c(=N)n(CCN4CCOCC4)c3nc12 | -87 |
| COc1ccccc1/C=C/CN1CCN(Cc2ccc(C)o2)C(CCO)C1 (stereo not shown) | -12 |
| COc1ccc(CN(C)CC2CCCN(CCc3ccc(Cl)cc3)C2)cc1OC (stereo not shown) | -88.5 |
| O=C1c2cccc3cccc(c23)C(=O)N1OS(=O)(=O)c1ccc(Br)cc1 | 24.2 |
| O=C(c1cccs1)N(Cc1ccc(Cl)cc1)C1CCS(=O)(=O)C1 (stereo not shown) | -41.9 |
| CC(C)Oc1ccccc1OCCN(C)C.O=C(O)C(=O)O | 6.22 |
| Clc1ccc(Cn2ncc3c(N4CCOCC4)ncnc32)cc1 | -16.2 |
| COc1ccc(S(=O)(=O)NC(C)CCc2ccccc2)cc1 (stereo not shown) | -3.49 |
| O=C(COc1ccc(Br)cc1)N(Cc1ccco1)C1CCS(=O)(=O)C1 (stereo not shown) | -50.6 |
| Cl.Nc1nonc1C(=O)NCCNCc1ccccc1OCc1ccc(F)cc1 | -65.9 |
| CCOc1cc(-c2cn(S(=O)(=O)c3cccc4nsnc34)nc2N)cc(OCC)c1OCC | 0.719 |
| CC1CCCN(CCS(=O)(=O)c2ccccc2)C1 (stereo not shown) | 3.59 |
| CC(=O)Nc1cccc(NC(=O)CSc2ccc(-c3ccco3)nn2)c1 | 0.763 |
| Fc1ccccc1OCCCCCCN1CCCC1 | -38.2 |
| Cc1ccc(S(=O)(=O)NCC(=O)OCc2cc(=O)oc3c(C)c(C)ccc23)cc1C | -16.7 |
| Cc1cc(C)c(NC(=O)CSc2nnc(CN3CCOCC3)n2C)c(C)c1 | 13.5 |

| Structure (SMILES) | hERG current change (%, negative = inhibition) at 10uM [%] |
| --- | --- |
| O=C(Nc1ccccc1N1CCOCC1)c1ccc(N2CCOCC2)c([N+](=O)[O-])c1 | -20.7 |
| CCOC(=O)COc1nc(Nc2ccccc2C)nc(N(C)C)n1 | 1.92 |
| Cc1ccc(C(C)C)cc1OCCCCN1CCCC1 | -49 |
| CCc1ccc(NC(=O)C(=O)NCCN2CCN(C(=O)c3ccco3)CC2)cc1 | -67 |
| Cc1ccc(C(=O)NCCN2CCOCC2)cc1S(=O)(=O)N1CCCCC1 | -20.7 |
| CCC(C)C(NC(N)=O)C(=O)Nc1ccc(C)c(Cl)c1 (stereo not shown) | 10.9 |
| CCOc1cc(N2CCOCC2)c(OCC)cc1NC(=O)CN1C(=O)C2CC=CCC2C1=O (stereo not shown) | -8.84 |
| O=[N+]([O-])c1cccc(C(=Nc2cccc(Cl)c2)NO)c1 | -20 |
| Cc1cccc(OCC(=O)Nc2ccc3c(c2)nc(CCN2CCC(C)CC2)n3C)c1 | -68.7 |
| CC(=O)c1ccc(OCC(=O)NCC2(N3CCCCC3)CCCCC2)cc1 | 4.71 |
| CCOC(=O)N1CCN(S(=O)(=O)/C=C/c2ccccc2)CC1 | -17.5 |
| Cc1ccc(Nc2nc3ccccc3n3cnnc23)cc1C | 15.5 |
| O=C(CCCCl)Nc1nc(-c2ccc3c(c2)OCCO3)cs1 | 9.6 |
| COc1cccc(CC(Cc2nc3ccccc3[nH]2)c2nc3ccccc3[nH]2)c1 (stereo not shown) | -33 |
| COc1cccc(-c2nnc(SCC(=O)Nc3ccc(OC)c(OC)c3)n2N)c1 | 14.3 |
| COc1ccc(NC(=O)c2cccc3c2C(=O)N(CC2CCCO2)C3)cc1OC (stereo not shown) | -17.9 |
| O=C(NCCc1ccc(Cl)cc1)c1ccc(CS(=O)Cc2ccc(Cl)cc2)o1 (stereo not shown) | -39.8 |
| Brc1ccc2ncnc(NCc3cccnc3)c2c1 | -60.2 |
| CCOC(=O)C1CCN(C(=O)COc2ccc(Br)cc2C)CC1 | -19.3 |
| O=C(CN1CCC2(CC1)OCCO2)c1ccc2cc[nH]c2c1 | -15.2 |
| CC(=O)C(C(C)=O)C(c1ccccc1)c1nc2ccccc2[nH]c1=O (stereo not shown) | 14.1 |
| CCCN1C(=O)c2cc(C(=O)Nc3ccccc3CC)ccc2C1O (stereo not shown) | 2.3 |
